In the supplement of paper PMC6555819:

Tests used:
Experiment in all cases: PBM binding z-score (relative to random genomic background probes); higher = stronger binding; sequences stand for … in GC…GCGATTGACAGCGTAGAATGAAGG
[1] = test system: PPARg:RXRa DBDmut IVT, anti-RXR (DBD mutation: RXRa K156A/R161A, NR concentration 270 nM, RXRa partner concentration 90 nM)
How it was run: (§1)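 Binding z-scores were set against random background probes. The data came from custom Agilent 4×180K protein-binding microarrays carrying double-stranded probes with 34-nt variable regions, incubated 1 h with ligand-free nuclear receptor dimers. Partner-specific antibodies detected binding, and scanned fluorescence was regression-normalized.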

[2] = test system: PPARg:RXRa IVT, anti-PPARg (NR concentration 270 nM, RXRa partner concentration 90 nM)
How it was run: as §1

[3] = test system: PPARg DBDmut:RXRa IVT, anti-PPARg (DBD mutation: PPARg1 K132A/R137A, NR concentration 270 nM, RXRa partner concentration 90 nM)
How it was run: as §1

[4] = test system: PPARg DBDmut IVT, anti-PPARg (DBD mutation: PPARg1 K132A/R137A, NR concentration 270 nM)
How it was run: as §1

[5] = test system: PPARg homodimer (NR concentration 180 nM)
How it was run: as §1

[6] = test system: PXR:RXRa (NR concentration 270 nM, RXRa partner concentration 90 nM)
How it was run: as §1

[7] = test system: PXR homodimer (NR concentration 270 nM)
How it was run: as §1

[8] = test system: RARa:RXR (NR concentration 270 nM, RXRa partner concentration 90 nM)
How it was run: as §1

[9] = test system: RARa homodimer (NR concentration 270 nM)
How it was run: as §1

[10] = test system: RARb:RXRa (NR concentration 270 nM, RXRa partner concentration 90 nM)
How it was run: as §1

| Sequence | PBM binding z-score [1] | PBM binding z-score [2] | PBM binding z-score [3] | PBM binding z-score [4] | PBM binding z-score [5] | PBM binding z-score [6] | PBM binding z-score [7] | PBM binding z-score [8] | PBM binding z-score [9] | PBM binding z-score [10] |
| --- | --- | --- | --- | --- | --- | --- | --- | --- | --- | --- |
| TGTAAAAGTTCAAAGGTAACGTAAGTATCCACAC | 0.163 | 2.72 | 1.6 | 1.19 | 2.18 | 5.02 | 2.34 | 5.42 | 1.74 | 4.85 |
| CCTTCCGGGTCAAGGTTATAGCACGGGTGGTACG | 2.99 | 4.69 | 0.688 | 0.0375 | 2.1 | 3.7 | 0.341 | 4.25 | 0.928 | 4.1 |
| ATCGAAAGGTCGAGGTGAGTATAGAGAAAGGGAA | 0.752 | 2.38 | 0.636 | 0.688 | 1.8 | 2.49 | 0.362 | 3.37 | 0.75 | 4.18 |
| ACTAGTTGGTCAGCTGAGGTCACAAACAATTCGG | 1.09 | 2.67 | -0.0448 | 0.681 | 2.75 | 5.42 | 1.38 | 4.65 | 1.05 | 3.53 |
| CCTTACGGGTCACTGACAGGTTCTAGCATTTGGA | 3.31 | 3.38 | 0.541 | -0.487 | 1.98 | 2.71 | -0.239 | 3.46 | 0.459 | 3.63 |
| GTACCAACGTGAATAGGTCGTTGATGAGTAGGCG | -0.261 | -0.148 | -0.62 | -0.461 | -0.374 | -0.0666 | -0.401 | 0.105 | -0.122 | -0.00783 |
| CGAACTAGGTCATTGCCAGGACAGTGAATAGTAA | 8.25 | 7.95 | 1.34 | 0.503 | 1.04 | 1.4 | 0.261 | 1.87 | 0.423 | 3.44 |
| TCGAGTAGGTTAGTCGGGGCGTTCAGCCAACATA | 1.73 | 0.976 | -0.368 | -0.973 | -0.66 | -0.237 | -0.771 | -0.294 | -0.96 | 0.0731 |
| TAGCCTAGGGCATTGGGCCAGTATAGTACGCATC | 0.771 | 1.87 | -0.149 | -0.898 | -1.01 | -0.62 | -0.779 | -0.444 | -1.17 | 1.08 |
| TCGAGTAGGTTACTAATGGGGCATTCAGCTTTCT | 3.02 | 2.39 | 0.0923 | -0.475 | -0.0554 | 0.00033 | -0.441 | 0.224 | -0.684 | 0.494 |
| GCGACTGGGGCATCAGCAGGATACCATAACTTAA | 3.9 | 2.61 | -1.01 | -0.959 | -0.175 | -0.691 | -0.304 | -0.475 | -0.756 | 0.233 |
| CGTCCAAGGTCAGCAGGTCATTGAAAGCGACGTG | 2.83 | 3.78 | 0.265 | -0.0575 | 3.28 | 4.51 | 0.829 | 5.89 | 0.397 | 5.51 |
| ACTATTAGCTGACTTAGGGCAACCGATACGACGC | 0.43 | 0.75 | 1.05 | 1.38 | 0.825 | -0.173 | -0.168 | 0.142 | 1.14 | 0.676 |
